Bioassay records deposited in PubChem BioAssay by Sanford-Burnham Center for Chemical Genomics.
SENP7 inh – blocks the human protease SENP7 | inhibition, % at 5 µM | recombinant SENP7, Z-RLRGG-aminoluciferin luminescence, 40 min | Q9BQF6 | actives 1.5% (n = 330,000);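 active means inhibition above about 50% at the single test dose, limit read from the data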;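 further: plate controls were DMSO with enzyme for no effect and no enzyme buffer wells for full effect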
SENP6 inh – inhibitors of human SENP6 protease | Q9GZR1 | Recombinant SENP6 catalytic domain, aminoluciferin luminescence | inhibition, % at 10 µM | actives 1.8% (n = 330,000);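 active means inhibition above about 50% at the single tested dose, limit read from the data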;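 further: plate controls were DMSO wells with enzyme for no effect and DMSO wells lacking enzyme for full effect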
PPC-1+TRAIL kill – compounds killing PPC-1 cancer cells with TRAIL present (potentiator screen, no TRAIL-free arm) | PPC-1 cells + TRAIL, ATPLite viability luminescence | cell killing (% activity), % at 4 µM or 5 µM | actives 0.41% (n = 220,000) | AID 1443;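 active means cell killing above 50% in the first pass at 4 µM, then a duplicate retest at 5 µM averaging 50% or more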;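 further: plate controls were cells with TRAIL plus DMSO for no effect and medium-only wells lacking cells for full effect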
SENP8 block-1 – blocks human SENP8 cleavage of Nedd8 substrate; recombinant SENP8, Nedd8 substrate fluorescence; actives 0.64% (n = 360,000); inhibition, % at 20 µM; in the data active means inhibition mostly above about 40%, no sharp cut-off; inactive means mostly below about 27%
Target sequence (Q96LD8 whole entry, looked up): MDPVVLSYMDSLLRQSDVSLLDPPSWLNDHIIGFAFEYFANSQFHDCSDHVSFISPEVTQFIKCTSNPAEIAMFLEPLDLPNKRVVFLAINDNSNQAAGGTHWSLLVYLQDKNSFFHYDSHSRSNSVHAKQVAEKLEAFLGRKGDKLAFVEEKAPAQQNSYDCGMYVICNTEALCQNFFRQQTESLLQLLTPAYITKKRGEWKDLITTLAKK
C8 TRAIL sens – sensitizes caspase-8 expressing cells to TRAIL; AID 624354; actives 1% (n = 360,000); NB7+C8 cells + TRAIL, ATPlite viability luminescence; inhibition (viability loss, TRAIL sensitization), % at 10 µM;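 active means compounds causing at least 50% loss of cell viability in the single-dose screen, relative to plate controls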
SENP8 block-2 – inhibitors of human SENP8 protease. actives 1.2% (n = 330,000). inhibition, % at 10 µM. AID 2540. purified SENP8, Z-RLRGG-aminoluciferin cleavage, luminescence. Q96LD8; in the data active means inhibition above about 50%
Active calls of the source: *; i = inactive; / = no result given. Shown are actives, neighbours in structure and some others; about 3% of the full set was active somewhere.

SMILES | SENP7 inh | SENP6 inh | PPC-1+TRAIL kill | SENP8 block-1 | C8 TRAIL sens | SENP8 block-2
COc1ccc(-c2cc3c(=O)n(CC(=O)NCCCN4CCC(Cc5ccccc5)CC4)ncn3n2)cc1 | 6.2 | 5.0 | / | -51.1 | 82.9* | -4.1
NS(=O)(=O)c1ccc(N/C=C\C(=O)c2ccc(F)cc2)cc1 | 70.0* | 42.5 | 22.8 | -432.1 | -2.4 | 63.9*
CCCN(CCC)c1ccc(/C=C/c2ccc3cc(OCC)ccc3n2)cc1 | / | / | 15.4 | -288.6 | 4.0 | /
CC1(C(=O)NS(=O)(=O)c2ccccc2)CCN1C(=O)Cc1cc(F)ccc1F (stereo not given) | / | / | / | 17.4 | -13.3 | /
CC1=Nc2cccc3cccc(c23)N1C | -1.0 | -3.0 | 4.4 | 44.5* | 3.3 | -6.1
CC1(c2nnc(-c3ccc(Cl)cc3)o2)CC(c2cccnc2)=NO1 (stereo not given) | -2.2 | -10.8 | / | -13.8 | -5.8 | -2.4
O=C(CCl)Nc1ccccc1Sc1ccccc1 | 1.3 | -11.9 | 12.5 | 7.0 | 83.1* | 1.5
O=C1C(=Cc2cccs2)C(=O)c2ccccc21 | 12.0 | 31.2 | -1.4 | 9.6 | 1.2 | 10.0
Cc1ccc(CN2[C@@H](Cc3ccccc3)C(=O)CS2(=O)=O)cc1 | 4.2 | 7.8 | / | -34.1 | 63.9* | 3.9
Cc1cc(N=Nc2ccc(Cl)cc2)cc(CN2CCCC2)c1O | -11.3 | -5.5 | 11.7 | 42.8* | 12.2 | -7.3
Cn1c(COc2ccc(Cl)cc2)nnc1SCC(=O)NC1CCCC1 | -7.1 | -35.8 | / | 12.0 | 11.4 | -1.5
CNc1nnc(-c2ccc(N(C)C)cc2)s1 | -9.4 | 29.4 | 60.3* | -298.9 | 72.6* | 14.1
CC(C)c1ccc(NC(=O)Nc2nc(C(N)COCc3ccccc3)cs2)cc1 (stereo not given) | / | / | / | 13.9 | 76.7* | /
CCOC(=O)C1=C(O)/C(=C/c2cn(CC(=O)NCC3CCCO3)c3ccccc23)SC1=Nc1ccc(C)cc1 (stereo not given) | -4.6 | -3.2 | / | -175.2 | 57.0* | 12.8
COc1ccc(NS(=O)(=O)c2cccc(C(=O)NNC(=O)c3ccc(Br)o3)c2)cc1 | 0.4 | -7.6 | / | 13.9 | -9.4 | 12.9
O=S(=O)(c1ccccc1)c1ccc(NCc2ccco2)cc1 | 7.2 | 18.5 | 13.9 | -92.4 | -10.5 | 6.2
CC(C)NC(=O)Nc1cccc2c1O[C@H](CN(C)S(C)(=O)=O)[C@@H](C)CN([C@H](C)CO)C2=O | -1.8 | -20.9 | / | -4.2 | 0.4 | -5.4
Nc1nc(-c2ccccc2)c(N=Nc2ccc(Cl)cc2)s1 | -1.7 | -11.8 | 15.2 | 46.0* | -0.5 | -6.2
COc1ccccc1-c1csc(C(C)(O)c2cccc(F)c2)n1 (stereo not given) | / | / | / | 7.1 | 7.7 | /
Cc1oc2ccc(OCc3ccc(F)cc3Cl)cc2c1C(=O)O | 10.0 | 24.1 | 13.7 | 6.2 | -8.8 | 19.6
Cc1nc(-c2ccc(NC(=O)CC(C)C)cc2)cs1 | -1.2 | -12.5 | 26.6 | 1.1 | 53.4* | -11.0
O=C1NC(=Nc2ccccc2Cl)S/C1=C\c1ccc(C(=O)O)cc1 | 12.6 | 29.8 | / | 19.5 | 3.0 | 28.6
C=CCc1ccccc1OCC(=O)NNC(=S)NCc1ccccc1 | -7.8 | -7.8 | / | 3.4 | -2.9 | -2.5
Cc1nc2c(C)cccc2cc1C(=O)N/N=C/c1cccnc1 | -3.5 | 18.1 | 11.2 | 5.6 | 34.7 | -0.1
Cc1ccccc1NC(=O)CC1SC(=O)N(c2ccccc2)C1=O (stereo not given) | 8.1 | -1.5 | -3.5 | 54.7* | -2.2 | -7.7
SMILES | SENP7 inh | SENP6 inh | PPC-1+TRAIL kill | SENP8 block-1 | C8 TRAIL sens | SENP8 block-2
CC12CCC(/C(=C/NNc3ccc([N+](=O)[O-])cc3[N+](=O)[O-])C1=O)C2(C)C (stereo not given) | / | / | / | 30.4* | -8.0 | /
NC(Cc1ccc(C(F)(F)F)cc1)c1csc(NC(=O)Nc2ccccc2Cc2ccccc2)n1 (stereo not given) | / | / | / | 23.6 | 79.0* | /
COc1cc(NCc2ccccc2)c2ncn(C(C)C)c2c1 | 5.5 | 2.0 | / | 21.9 | -1.4 | 4.8
COc1ccc(CNC[C@@H](CCCCN(C)Cc2ccc(OC)cc2)N2C[C@H](c3ccccc3)N(CCc3ccc(Cl)c(Cl)c3)C(=O)C2=O)cc1 | 1.0 | -11.1 | 7.2 | 30.5 | 89.0* | -17.9
C#CCNC(=O)C[C@@H]1C[C@@]2(C(=O)OC)CC(C)(C)CC=C2N(CCc2ccc(OC)c(OC)c2)C1=O | / | / | / | 20.9 | 6.0 | /
COc1ccc2nc(NN=C(C)c3ccccn3)cc(C)c2c1 | / | / | / | -79.3 | 69.4* | /
Cc1nn(Cc2ccc(Cl)cc2)c(C)c1NC(=O)C(c1ccccc1)c1ccccc1 | -0.1 | -24.0 | 7.7 | 6.3 | 0.8 | -10.7
CC(=O)c1ccc(NC(=O)CSc2nc(N)c3cc4c(nc3n2)CCCC4)cc1 | 1.0 | 22.7 | 22.8 | -276.3 | 51.6* | -0.5
